HSF-1 act – increases HSF-1 driven luciferase reporter signal. NIH3T3-HGL HSF-1 luciferase reporter, MG132, 8 h; 100% = twice DMSO control signal. activation, % at 9 µM. hit rate 1.7% among 300,000. AID 504408;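 active means mean replicate activation of at least 50% with a set share of replicates each reaching 50%; inconclusive means only one of those two conditions met; inactive means mean below 50% and too few replicates reaching it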
TWEAK Fn14 block – TWEAK-Fn14 signaling inhibition; TWEAK-stimulated Fn14 reporter cells, luciferase luminescence, 8 h; inhibition, % at 10 µM; hit rate 2% among 360,000; in the data active means inhibition above about 50%
TROY NFkB inh – inhibitors of TROY-dependent NF-kB signaling; Q293 LMP1-TROYcd NF-kB luciferase reporter, 4 h; inhibition, % at 10 µM; hit rate 0.98% among 360,000;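 active means compounds whose plate-normalised and pattern-corrected inhibition of the luciferase reporter signal at the single screening dose is 50% or more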
LGR2 antag – blocks bursicon-induced cAMP signaling via Drosophila LGR2. hit rate 0.35% among 380,000. HEK293 LGR2, CRE-luciferase, bursicon-stimulated, 4 h. inhibition, % at 9.99 µM;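 active means drop in luminescence signal, shown as inhibition above about 50% in the replicate tests, limit read from the data, passing the limit was not always enough; inconclusive means probably only some replicates passing the limit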;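 further: agonist challenge used bursicon conditioned medium at about half maximal strength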
HSF1 inh – HSF1 inhibition | NIH3T3-HGL HSE-luciferase, MG132-induced, luminescence 8 h; active compounds read low | activity change, negative = inhibition, % at 7.5 µM (by protocol) | hit rate 0.77% among 300,000 | AID 2098;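 active means more than half of replicate wells show activity change below -50%, luminescence cut by over half; inconclusive means some wells, but at most half, below -50%; inactive means no replicate well below -50%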;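 further: luciferase reports HSF-1 transcriptional activity via heat shock element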
EBV LMP1 NFkB – reduces LMP1-driven NF-kappaB luciferase signal | hit rate 0.69% among 350,000 | LMP1-induced NF-kappaB luciferase reporter cells, luminescence | inhibition, % at 12.5 µM | AID 504558; in the data active means inhibition above about 41%; inconclusive means no clear call, values can overlap the other calls
Numbers stand for hits; 0 = inactive; ? = inconclusive; - = no result shown. Rows were chosen to be rich in hits. Some 3.6% of all compounds tested hit in one or more screens of this group.

SMILES | HSF-1 act | TWEAK Fn14 block | TROY NFkB inh | LGR2 antag | HSF1 inh | EBV LMP1 NFkB
C[C@@H]1CN([C@@H](C)CO)C(=O)Cc2cc(NC(=O)c3ccncc3)ccc2O[C@H]1CN(C)C(=O)Nc1ccc2c(c1)OCO2 | - | - | - | 0 | - | -
C=CCOc1ccc(-c2nc3c(c(=O)[nH]c(=O)n3Cc3ccccc3)n2CCCOC)cc1 | 63 | 0 | 0 | 0 | 0 | 0
CCCNC(=O)C[C@@H]1CC[C@@H]2[C@@H](COc3ccc(NC(=O)c4ccc(OC)cc4)cc3C(=O)N2C)O1 | - | - | - | 0 | - | -
C/C(=N\NC(=O)c1cc(Br)ccc1O)c1ccccn1 | 0 | 0 | 0 | 0 | 0 | 0
COc1ccccc1OCc1cc(C(=O)N2CCN(C)C(c3ccccc3)C2)no1 (configuration not stated) | 0 | 0 | 0 | 0 | 0 | 0
C[C@@H]1CN([C@H](C)CO)C(=O)Cc2cc(NC(=O)C3CCCCC3)ccc2O[C@H]1CN(C)Cc1ccc(Oc2ccccc2)cc1 | - | - | - | 0 | - | -
COc1ccc(N(C(=O)CCl)C(C(=O)NC2CCCCC2)c2cccnc2)cc1 (configuration not stated) | 0 | 0 | 0 | 0 | ? | 62
COc1ccc(-c2nc(NC(=O)c3ccc(OCC(=O)N4CCOCC4)c(OC)c3)sc2C)cc1 | 0 | 58 | 0 | 0 | 0 | 0
COCC(=O)N1[C@H](CO)[C@@H](c2ccccc2)C12CN(C(=O)c1cccc(F)c1)C2 | - | - | - | 0 | - | -
COCC(=O)N1CC[C@@H]2[C@H]1c1cc(-c3ccccc3)ccc1N(C)[C@H]2CO | - | - | - | 0 | - | -
CC(C(=O)NCc1ccc(Cl)cc1)n1cccc1C(=O)c1ccccc1 (configuration not stated) | 0 | 0 | 0 | 0 | 0 | 74
C/C(=C\c1ccccc1F)C(=O)c1c(C)cc(C)[nH]c1=O | 0 | 0 | 0 | 0 | 0 | 0
COc1c([N+](=O)[O-])c(=O)oc2ccccc12 | 0 | 0 | 0 | 0 | -72 | 0
COc1cccc(NC(=O)C(OC(=O)/C=C/c2ccc3c(c2)OCO3)c2ccccc2)c1 (configuration not stated) | 54 | 0 | 0 | - | 0 | 0
Clc1ccc(-n2ncc3c(NCc4cccs4)ncnc32)cc1 | 57 | 0 | 0 | - | 0 | 0
CC(OC(=O)CN1C(=O)c2ccccc2C1=O)C(=O)NC1CCCC1 (configuration not stated) | 0 | 0 | 0 | 0 | 0 | 0
CC1(C)CC(=O)c2ccc(OCc3ccc([N+](=O)[O-])cc3)cc2O1 | 70 | 0 | 0 | 0 | 0 | 0
COc1ccc2[nH]c3c(c2c1)CCN1C(=O)N([C@@H](C)C(=O)NCc2ccc(C)cc2)C(=O)[C@]31C | 0 | 0 | 0 | 86.0 | 0 | 0
O=C(NC1C(=O)NNC1c1ccccc1)c1ccccc1 (configuration not stated) | 168 | 0 | 0 | - | 0 | 44
CN1C(=O)c2cc(NC(=O)C3CCOCC3)ccc2OC[C@H]2O[C@H](CC(=O)NC3CCCC3)CC[C@@H]21 | - | - | - | 0 | - | -
CNC(=O)c1ccccc1C1(O)c2ccccc2CCc2ccccc21 | - | - | - | 0 | - | -
CS(=O)(=O)N(Cc1ccc(Cl)cc1)c1ccc(C(=O)N/N=C/c2cc3ccccc3nc2Cl)cc1 | 0 | 0 | 0 | 0 | 0 | 58.1
Clc1ccc(-c2nnc(SCc3ccon3)o2)c(Cl)c1 | 58 | 0 | 0 | - | 0 | 0
CO[C@H]1CN(C)C(=O)c2ccc(NC(=O)C3CC3)cc2OC[C@@H](C)N(Cc2nccs2)C[C@H]1C | - | - | - | 0 | - | -
O=C(OCCN1C(=O)c2cccc3c(N4CCOCC4)ccc(c23)C1=O)c1ccc(Cl)cc1Cl | 0 | 90.3 | 0 | 0 | 0 | 0
SMILES | HSF-1 act | TWEAK Fn14 block | TROY NFkB inh | LGR2 antag | HSF1 inh | EBV LMP1 NFkB
Cc1ccc(C)c(-n2nnnc2Sc2nnnn2-c2ccccc2)c1 | 0 | 101.1 | 53.1 | - | 0 | 0
CCN(CC(=O)Nc1c(F)cccc1F)C(=O)Cc1n[nH]c(=O)c2ccccc12 | 0 | 0 | 0 | 0 | -72 | 0
CN1CCN(c2nc(-c3ccccc3Cl)nc3ccccc23)CC1 | 0 | 0 | 0 | 0 | 0 | 0
Cc1nn(C)c2ncc(C(=O)c3ccccc3O)cc12 | 0 | 0 | 0 | 0 | 0 | 0
COc1ccc(CSCCNC(=S)Nc2ccccc2)cc1Cl | 0 | 0 | 0 | 0 | 0 | 0
CCOC(=O)c1c(NC(=O)CSc2nnc(-c3c[nH]c4ccccc34)n2C)sc2c1CCCC2 | 0 | 56.2 | 0 | 0 | -56.4 | 0
CCN(CC(=O)Nc1ccc2c(c1)OCCO2)C(=O)/C=C/c1cccc(Br)c1 | 0 | 0 | 0 | 0 | 0 | 0
Oc1ccc(-c2nc3ccc4ccccc4c3c3c2CCC3)cc1O | 61.0 | 0 | 0 | 0 | 0 | 0
CCN(Cc1ccc2c(c1)OCCO2)C(=O)CSc1nc(C)nc2sc(C)c(C)c12 | - | 0 | 58 | 0 | - | 0
Cc1[nH]c2ccccc2c1C(=O)CSc1ccc(Cl)cc1 | 54 | 0 | 0 | 0 | 0 | 0
Cc1ccccc1NN1C(=O)C=CC1=O | 0 | 0 | 0 | - | 0 | 0
CCCN(C)C[C@H]1Oc2ncc(C#CC3CC3)cc2C(=O)N([C@H](C)CO)C[C@H]1C | - | - | - | 0 | - | -
O=C(Nc1ccccc1N1CCOCC1)c1cc2ccccc2o1 | ? | 0 | 0 | 0 | 0 | 0
CCN(CC)CCNCC(=O)N1c2ccccc2CCc2ccc(NC(=O)OC)cc21 | 0 | 105.0 | 0 | 0 | 0 | 0
O=C(c1ccc(Cl)c([N+](=O)[O-])c1)N1CCN(c2ccccn2)CC1 | 0 | 0 | 0 | 0 | 0 | 0
CN(C)c1ccc(C(=O)n2nnc3ccccc32)cc1 | 56 | 94 | 0 | - | 0 | 0
O=C(CC1CC1)N1CC[C@@H]2[C@H]1c1cc(-c3cccc(F)c3)ccc1N[C@@H]2CO | - | - | - | 0 | - | -
CCc1nc(SCC(=O)c2ccc3c(c2)OCCO3)c2ccccc2n1 | 0 | 0 | 0 | - | 0 | 40.5
O=C(OCc1cc2ccccc2[nH]c1=O)c1ccccn1 | 0 | 0 | 0 | - | 0 | 0
CC(=O)N(C)C[C@H]1Oc2cc(C#CC(C)C)ccc2S(=O)(=O)N([C@@H](C)CO)C[C@@H]1C | - | - | - | 0 | - | -
C/C(Cl)=C/Cc1c(C)[nH]c2ccc(C)cc2c1=O | 58.2 | 0 | 0 | - | 0 | 0
Cc1cccc(-n2cnc3c(c2=O)c2nc4ccccc4nc2n3Cc2ccco2)c1 | 104 | 0 | 0 | 0 | 0 | 0
CC(=O)Nc1ccc2c(c1)C(=O)N(C)[C@H]1CC[C@H](CC(=O)Nc3ccc(Cl)cc3)O[C@@H]1CO2 | - | - | - | 0 | - | -
Cc1cc(C)c(C(=O)/C=C/c2cccc3ccccc23)c(=O)[nH]1 | 84 | 95 | 54 | 67 | 0 | 58
CCOc1ccc2nc(SCc3ccccc3C#N)sc2c1 | 114.8 | 0 | 0 | 0 | 0 | 0
C[C@@H]1CCCCO[C@H](CN(C)C)[C@H](C)CN([C@H](C)CO)C(=O)c2cc(NS(=O)(=O)c3cccs3)ccc2O1 | - | - | - | 0 | - | -
C[C@@H]1CN([C@@H](C)CO)C(=O)c2cc(-c3ccccc3)cnc2O[C@@H]1CN(C)C(=O)Cc1cccnc1 | - | - | - | 0 | - | -
